The text below walks through data of PubChem BioAssay (NCI).

Compounds without any hit were thinned out: in the full panel of roughly 83,000, 20% have a hit.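 For each line, cells grew in 96-well plates with the test compound present at a single concentration for 48 hours.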 A number with no mark means an inactive call. Active and inactive are the calls of the source. Rule for the calls: active = growth percent below 10; inactive = the rest.

What all share (assay): NCI-60 one-dose screen, 48 h (100 = growth as untreated, 0 = no growth, -100 = all killed)
The test system of one experiment is NCI-H23 lung. The settings on record: 10 µM unless noted.
The test system of another experiment is NCI-H226 lung. The conditions noted are these: 10 µM unless noted.
The test system of the next experiment is NCI-H322M lung. The conditions noted are these: 10 µM unless noted.
In the next experiment the test system is HOP-62 NSCLC. The settings on record: 10 µM unless noted.
The subject of another experiment is NCI-H460 lung. The conditions noted are these: 10 µM unless noted.
In the next experiment the test system is HOP-92 NSCLC. The conditions noted are these: 10 µM unless noted.
For the next experiment, the system named is A549/ATCC NSCLC. The conditions noted are these: 10 µM unless noted.
The subject of the next experiment is 786-0 renal. The conditions noted are these: 10 µM unless noted.
The subject of another experiment is COLO 205 colon. The settings on record: 10 µM unless noted.
The next experiment has as its system DU-145 prostate. The settings on record: 10 µM unless noted.
A further experiment relates to K-562 leukemia. The settings on record: 10 µM unless noted.
A further experiment concerns MALME-3M melanoma. The settings on record: 10 µM unless noted.
In another experiment the test system is MDA-MB-231 breast. The conditions noted are these: 10 µM unless noted.
The test system of the next experiment is RXF 393 renal. The conditions noted are these: 10 µM unless noted.
A further experiment has as its system SF-268 CNS. The conditions noted are these: 10 µM unless noted.
In another experiment the test system is SF-295 CNS. The conditions noted are these: 10 µM unless noted.
For another experiment, the system named is SF-539 CNS. The settings on record: 10 µM unless noted.
The next experiment concerns UACC-257 melanoma. The conditions noted are these: 10 µM.
The subject of a further experiment is M14 melanoma. The conditions noted are these: 10 µM unless noted.
The test system of a further experiment is NCI-H522 lung. The conditions noted are these: 10 µM unless noted.

As to `CCNC(=O)Oc1ccc(/C(=C(/C)c2ccc(Cl)cc2)c2ccc(OCCN3CCCC3)cc2)cc1`, the growth in the experiment with NCI-H23 lung is 87.5%; in the experiment with NCI-H226 lung it was 95.8%; with NCI-H322M lung, 93.3%; with HOP-62 NSCLC, 97%; in the experiment with NCI-H460 lung it was 80.6%; in the experiment with HOP-92 NSCLC it was 83.2%. The growth in the experiment on A549/ATCC NSCLC is 73%; in the experiment with 786-0 renal, 71.4%; in the experiment with COLO 205 colon it was 88.8%; with DU-145 prostate it was 102%; in the experiment with K-562 leukemia, 13.5%; in the experiment on MALME-3M melanoma, 63.6%. Moreover, the growth was 88.5% in the experiment on MDA-MB-231 breast; 66.9% in the experiment with RXF 393 renal; 90.5% in the experiment with SF-268 CNS; 96.8% in the experiment on SF-295 CNS; 76.4% with SF-539 CNS; 81.1% in the experiment on UACC-257 melanoma. In addition, in the experiment with M14 melanoma, the growth was 68%.
As to `C=C(C)C(=O)O[C@H]1C[C@@]2(C)OC(=CC2=O)/C(C)=C\[C@H]2OC(=O)C(=C)[C@H]12`, the growth with NCI-H23 lung was -2.39% (active); with NCI-H226 lung, -1.67% (active); in the experiment on NCI-H322M lung, 79.9%; in the experiment on HOP-62 NSCLC, 58.8%; in the experiment on NCI-H460 lung it was 13.3%; with HOP-92 NSCLC, -22% (active). In addition, the growth in the experiment on A549/ATCC NSCLC is 58.5%; with 786-0 renal, -71.3% (active); in the experiment with COLO 205 colon, -50.1% (active); with DU-145 prostate, -3.72% (active); with MALME-3M melanoma it was 6.62% (active); in the experiment on MDA-MB-231 breast, -33.3% (active). Further, the growth in the experiment with RXF 393 renal is -53.7% (active); in the experiment with SF-268 CNS, 7.51% (active); in the experiment with SF-295 CNS, 42.1%; with SF-539 CNS, -54.6% (active); in the experiment with UACC-257 melanoma, -26.3% (active).
For `Cc1ccc(-c2cc(-c3cccc4ccccc34)n3c(n2)nc2ccccc23)cc1`, the growth is 82% in the experiment on NCI-H23 lung; 57.9% in the experiment with NCI-H226 lung; 90.6% in the experiment with NCI-H322M lung; 67.5% in the experiment with HOP-62 NSCLC; 21.9% in the experiment with NCI-H460 lung; 71.6% in the experiment with HOP-92 NSCLC. Besides, the growth in the experiment with A549/ATCC NSCLC is 39.6%; in the experiment with 786-0 renal, 47.6%; in the experiment with COLO 205 colon, 59.7%; with DU-145 prostate, 69.4%; in the experiment with K-562 leukemia it was 51.1%; in the experiment with MALME-3M melanoma, 32.2%. Also, the growth is 73.1% in the experiment on MDA-MB-231 breast; 66.4% with SF-268 CNS; 40.9% with SF-295 CNS; 49.4% in the experiment on SF-539 CNS; 75.1% in the experiment on UACC-257 melanoma; 61.5% in the experiment on M14 melanoma.
With `Cn1c(SC(C(=O)Nc2ccc(F)cc2)c2ccccc2)nc2ccccc2c1=O` (configuration not stated), the growth in the experiment on NCI-H23 lung is 103%; with NCI-H226 lung, 102%; in the experiment with NCI-H322M lung, 111%; in the experiment on HOP-62 NSCLC it was 99.6%; with NCI-H460 lung, 112%; in the experiment on HOP-92 NSCLC it was 86.9%. Moreover, the growth is 99.1% with A549/ATCC NSCLC; 102% with 786-0 renal; 119% in the experiment with COLO 205 colon; 112% in the experiment with DU-145 prostate; 103% in the experiment on K-562 leukemia; 88% with MALME-3M melanoma. The growth was 99.4% in the experiment with MDA-MB-231 breast; 117% in the experiment with RXF 393 renal; 106% in the experiment with SF-268 CNS; 98.2% in the experiment on SF-295 CNS; 96.1% with SF-539 CNS; 95.6% with UACC-257 melanoma.
With `CCOC(=O)c1nn(-c2ccccc2)c(=O)c2c(N)c(C#N)c(-c3cccs3)cc12`, the growth in the experiment on NCI-H23 lung was 69.4%; in the experiment with NCI-H226 lung, 60%; in the experiment on NCI-H322M lung, 91.4%; in the experiment with HOP-62 NSCLC, 80.4%; in the experiment on NCI-H460 lung it was 92.9%; in the experiment with HOP-92 NSCLC, 61.3%. For the same compound, the growth in the experiment on A549/ATCC NSCLC was 87.2%; in the experiment on 786-0 renal, 41.4%; in the experiment on COLO 205 colon, 102%; in the experiment with DU-145 prostate, 88.3%; with K-562 leukemia, 87.5%; in the experiment on MALME-3M melanoma, 88.4%. Also, the growth in the experiment with MDA-MB-231 breast was 76.5%; with RXF 393 renal, 59.9%; in the experiment on SF-268 CNS it was 85.5%; in the experiment on SF-295 CNS it was 64.4%; in the experiment on SF-539 CNS, 57.2%; in the experiment with UACC-257 melanoma it was 93.5%. For the same compound, the growth in the experiment with M14 melanoma is 94.4%.
For `O=C(Cn1cc(CN2C(=O)c3ccc([N+](=O)[O-])cc3C2=O)nn1)Nc1ccc(F)cc1Cl`, the growth was 98% in the experiment with NCI-H23 lung; 101% in the experiment on NCI-H226 lung; 100% in the experiment with NCI-H322M lung; 109% with HOP-62 NSCLC; 106% with NCI-H460 lung; 93.1% in the experiment on NCI-H522 lung. In addition, the growth with A549/ATCC NSCLC was 99.1%; in the experiment on 786-0 renal it was 93.9%; in the experiment with COLO 205 colon, 110%; in the experiment on DU-145 prostate, 106%; with K-562 leukemia it was 97.9%; in the experiment on MALME-3M melanoma, 83.3%. The growth in the experiment with MDA-MB-231 breast was 92.4%; in the experiment with SF-268 CNS it was 99.8%; with SF-295 CNS, 104%; in the experiment with SF-539 CNS, 93.9%; in the experiment on UACC-257 melanoma it was 97.8%; with M14 melanoma it was 94.8%.
For the compound `CC(C)(C)CC(C)(C)n1nnnc1C(Nc1ccccc1)c1cc2cccc3ccc4cccc1c4c32` (configuration not stated), the growth with NCI-H23 lung is 82.3%; in the experiment with NCI-H226 lung, 84%; in the experiment on NCI-H322M lung, 91.5%; with HOP-62 NSCLC, 86.1%; with NCI-H460 lung it was 81.7%; with NCI-H522 lung, 72%. The growth in the experiment with A549/ATCC NSCLC was 78.5%; in the experiment on 786-0 renal it was 88.4%; with COLO 205 colon, 96.4%; in the experiment with DU-145 prostate, 96.9%; with K-562 leukemia, 72.6%; in the experiment on MALME-3M melanoma, 87.4%. The growth in the experiment on MDA-MB-231 breast was 75.1%; in the experiment on RXF 393 renal, 79.5%; in the experiment with SF-268 CNS it was 82.4%; in the experiment with SF-295 CNS it was 86.5%; with SF-539 CNS it was 95.7%; in the experiment with UACC-257 melanoma, 95.5%. In addition, in the experiment with M14 melanoma, the growth is 90.2%.
Consider `COc1ccc(-c2nc3cc(Cl)c(Cl)cc3n2CC(=O)N=Nc2c(O)[nH]c3ccc(Cl)cc23)cc1`, for which the growth is 21.2% with NCI-H23 lung; -8.97% (active) in the experiment with NCI-H226 lung; 46.1% with NCI-H322M lung; 0.657% (active) in the experiment with HOP-62 NSCLC; 16.9% with NCI-H460 lung; 37.6% in the experiment on NCI-H522 lung. In addition, the growth is 18.5% in the experiment on A549/ATCC NSCLC; 24.7% in the experiment on 786-0 renal; -3.46% (active) in the experiment on COLO 205 colon; -10.9% (active) with DU-145 prostate; 32.1% in the experiment with K-562 leukemia; -10.1% (active) with MALME-3M melanoma. Further, the growth was 29.8% with MDA-MB-231 breast; -48.2% (active) with RXF 393 renal; 51.8% in the experiment on SF-268 CNS; 4.56% (active) with SF-295 CNS; 36% in the experiment with SF-539 CNS; 71.9% in the experiment on UACC-257 melanoma. The growth with M14 melanoma was 11.9%.
